In PubChem BioAssay (NCATS):
Inconclusive results are not listed. Where a call stands in place of a potency, no number is given. Values without a mark were called inactive. Activity calls are given as the source filed them. Calls follow the shape of the dose curve; as a rule, active = well fitted curve in the direction sought with a large enough effect; inconclusive = small, poorly fitted or top-dose-only effect, or another doubt; inactive = no such curve, though single readings can be large; an effect the other way counts as inactive or inconclusive. Numbered stars: 1 amine (or outer) side, 2 acyl side, 3 side chain; on linkers, the order of the positions; unused ones are H or OH. Bridge positions count the residues as written; N and C are the ends. Square brackets hold non-standard residues; d marks the D form. Peptide text beside a SMILES is read from it. * marks the point of attachment. ξ: configuration not given here. ΔAla(Z-3-ureido) = NC(=O)N/C=C(\N)C(=O)O; X1 = NC1=NCCC(C(N[*:1])C(=O)[*:2])N1; ξβ3hOrn = NCCCC(N)CC(=O)*; Orn = NCCC[CH](N)C(=O)O; Dap = NC[CH](N)C(=O)O

Columns and labels:
[1] = qHTS for Inhibitors of Plasmodium falciparum (CP250) proliferation (AID 504320); also: potency is read from the fitted curve at half-maximal effect
Summary of the method: (§1)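 Erythrocytes infected with P. falciparum line (0.3% parasitemia, 2.5% hematocrit final) incubated with compounds 72 h at 37 °C, 5% CO2; SYBR Green lysis buffer added, fluorescence read next day. Normalized to 0.29 uM artemisinin and DMSO.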

[2] = qHTS for Inhibitors of Plasmodium falciparum (7G8) proliferation (AID 504316); also: nearly all actives have a fitted effect of over 65% in size; also: potency is read from the fitted curve at half-maximal effect
Summary of the method: as §1

[3] = qHTS for Inhibitors of Plasmodium falciparum (HB3) proliferation (AID 504318); also: nearly all actives have a fitted effect of over 60% in size; also: potency is read from the fitted curve at half-maximal effect
Summary of the method: as §1

[4] = qHTS for Inhibitors of Plasmodium falciparum (GB4) proliferation (AID 504315); also: nearly all actives have a fitted effect of over 50% in size; also: potency is read from the fitted curve at half-maximal effect
Summary of the method: as §1

[5] = molecular target: Ubiquitin carboxyl-terminal hydrolase 1 (Homo sapiens) (UniProt O94782); experiment: Inhibitors of USP1/UAF1: Pilot qHTS (AID 504865);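 also: rhodamine fluorescence freed from ubiquitin-rhodamine substrate followed over time; top concentration of the series differs between compounds; nearly all actives have a fitted effect of over 35% in size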
Summary of the method: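 1nM USP1/UAF1 + cpd, 15 min RT; start w/ Ub-Rho 150nM final; kinetic FL 480/540 nm, 6 reads q60 s. Buffer 50mM HEPES pH 7.8, 0.5mM EDTA, 1mM TCEP, 0.01% Tween-20, 0.1 mg/ml BSA.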

[6] = qHTS profiling for inhibitors of Plasmodium falciparum proliferation (AID 504749); also: potency is read from the fitted curve at half-maximal effect; as to all read-outs here: nearly all actives have a fitted effect of over 60% in size; conditions: P. falciparum in erythrocytes, SYBR Green DNA, 72 h; for activity, negative = inhibition: at 28.7 µM (top of the series)
Summary of the method: (§2)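 Three-day growth assay of blood-stage parasites in erythrocytes (0.3% parasitemia, 2.5% hematocrit) at 37 C, 5% CO2, quantified by SYBR Green DNA staining after overnight detergent lysis.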

ATS189 = experiment: as above; conditions: P. falciparum in erythrocytes, SYBR Green DNA, 72 h; series mostly up to 28.7 µM
Summary of the method: as §2

CP185 = experiment: as above; conditions: P. falciparum in erythrocytes, SYBR Green DNA, 72 h; series mostly up to 28.7 µM
Summary of the method: as §2

CP201 = experiment: as above; conditions: P. falciparum in erythrocytes, SYBR Green DNA, 72 h; series mostly up to 28.7 µM
Summary of the method: as §2

CP238 = experiment: as above; conditions: P. falciparum in erythrocytes, SYBR Green DNA, 72 h; series mostly up to 28.7 µM
Summary of the method: as §2

CP252 = experiment: as above; conditions: P. falciparum in erythrocytes, SYBR Green DNA, 72 h; series mostly up to 28.7 µM
Summary of the method: as §2

CP265 = experiment: as above; conditions: P. falciparum in erythrocytes, SYBR Green DNA, 72 h; series mostly up to 28.7 µM
Summary of the method: as §2

CP286 = experiment: as above; conditions: P. falciparum in erythrocytes, SYBR Green DNA, 72 h; series mostly up to 28.7 µM
Summary of the method: as §2

CP305 = experiment: as above; conditions: P. falciparum in erythrocytes, SYBR Green DNA, 72 h; series mostly up to 28.7 µM
Summary of the method: as §2

CP325 = experiment: as above; conditions: P. falciparum in erythrocytes, SYBR Green DNA, 72 h; series mostly up to 28.7 µM
Summary of the method: as §2

DFO2036 = experiment: as above; conditions: P. falciparum in erythrocytes, SYBR Green DNA, 72 h; series mostly up to 28.7 µM
Summary of the method: as §2

FAB9 = experiment: as above; conditions: P. falciparum in erythrocytes, SYBR Green DNA, 72 h; series mostly up to 28.7 µM
Summary of the method: as §2

PC15 = experiment: as above; conditions: P. falciparum in erythrocytes, SYBR Green DNA, 72 h; series mostly up to 28.7 µM
Summary of the method: as §2

PC49 = experiment: as above; conditions: P. falciparum in erythrocytes, SYBR Green DNA, 72 h; series mostly up to 28.7 µM
Summary of the method: as §2

Sequence of Ubiquitin carboxyl-terminal hydrolase 1 (Homo sapiens) (O94782 whole entry, looked up): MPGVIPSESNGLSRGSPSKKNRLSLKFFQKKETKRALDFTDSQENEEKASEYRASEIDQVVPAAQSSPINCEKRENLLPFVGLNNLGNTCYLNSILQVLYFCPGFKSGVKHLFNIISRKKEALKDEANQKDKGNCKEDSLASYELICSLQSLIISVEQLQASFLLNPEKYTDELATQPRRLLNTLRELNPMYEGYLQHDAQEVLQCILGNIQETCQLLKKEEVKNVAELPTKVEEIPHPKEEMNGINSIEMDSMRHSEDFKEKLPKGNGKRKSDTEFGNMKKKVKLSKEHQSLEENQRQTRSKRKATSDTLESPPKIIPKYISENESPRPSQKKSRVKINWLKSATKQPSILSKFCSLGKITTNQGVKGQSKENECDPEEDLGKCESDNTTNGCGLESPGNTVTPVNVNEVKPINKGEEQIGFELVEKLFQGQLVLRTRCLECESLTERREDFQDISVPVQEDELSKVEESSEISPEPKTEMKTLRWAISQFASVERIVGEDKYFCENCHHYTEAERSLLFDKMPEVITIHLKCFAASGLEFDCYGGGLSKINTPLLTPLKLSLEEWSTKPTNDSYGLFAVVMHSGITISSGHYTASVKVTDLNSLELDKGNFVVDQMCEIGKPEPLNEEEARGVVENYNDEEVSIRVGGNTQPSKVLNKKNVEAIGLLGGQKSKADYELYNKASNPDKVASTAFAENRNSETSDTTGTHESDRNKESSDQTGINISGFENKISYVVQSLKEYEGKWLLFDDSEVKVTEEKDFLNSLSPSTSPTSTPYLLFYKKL

## CC(CCN1CCCCc2nc(C)c(C)cc21)=NO[C@@H](C)c1cn([C@H](CO)Cc2ccccc2)nn1
[1]
  Potency: inactive

## CCCCc1cc2c(cn1)=C(OC(=O)c1ccc(Cl)nc1)C(C)(OC(=O)CC)C(=O)C=2 (configuration not stated)
[1]
  Potency: inactive

## C[C@H]1Cc2c(-c3ccccc3)nc3c(c2CO1)CN(C(=O)NCCc1c[nH]c2ccccc12)CC3
[2]
  Potency: inactive
[3]
  Potency: inactive
[1]
  Potency: inactive

## COC(=O)C1=C(C(=O)OC)[C@@H]2N(Cc3ccccc3)c3ccccc3[C@@]23C[C@@H](C(=O)OC)N(S(=O)(=O)c2ccc(OC)cc2)C3=N1
[3]
  Potency: 1900 nM (active)

## CCCNC(=O)N1C2=NC(C(=O)OC)=C(C(=O)OC)[C@@H]3N(C)c4ccccc4[C@]23C[C@H]1C(=O)OC
[4]
  Potency: inactive
[2]
  Potency: inactive
[1]
  Potency: inactive

## COC(=O)[C@@H]1CC[C@H](C)[C@@H](c2ccc(C)cc2)N1C(=O)c1ccc(C=NO[C@@H](C)c2cc(-c3c(C)cc(C)cc3C)no2)cc1
[4]
  Potency: 1690 nM (active)
[2]
  Potency: 1690 nM (active)
[1]
  Potency: 1690 nM (active)

## C[C@H]1Cc2c(COc3ccccc3)nc3c(c2CO1)CN(S(=O)(=O)c1ccc(Cl)c2nonc12)CC3
[4]
  Potency: inactive
[3]
  Potency: inactive
[1]
  Potency: inactive

## COC(=O)c1ccccc1S(=O)(=O)N1CCc2nc(-c3ccc(OC)cc3C)c3c(c2C1)CO[C@@H](c1ccccc1)C3
[1]
  Potency: inactive

## CCCCCC(=O)c1cc(CC(C(=O)OC)C(=O)OC)cc2cc(OC)c(OC)cc12
[4]
  Potency: inactive
[2]
  Potency: inactive
[1]
  Potency: inactive

## c1ccc(-c2nc(-c3cccc4ccccc34)c(Nc3ccc4ccccc4c3)o2)cc1
[4]
  Potency: 1510 nM (active)
[3]
  Potency: 1510 nM (active)

## COC(=O)N1C2=C(c3ccccc3[C@@H]1CC(=O)Nc1ccc3ccc4cccc5ccc1c3c45)[C@@H]1C(=O)N(c3ccccc3)C(=O)[C@@H]1[C@H](C)C2
[2]
  Potency: 1510 nM (active)
[3]
  Potency: 2130 nM (active)
[1]
  Potency: 1510 nM (active)

## COC(=O)C1=C(C(=O)OC)[C@@H]2N(Cc3ccccc3)c3ccccc3[C@@]23C[C@@H](C(=O)OC)N(S(=O)(=O)c2ccc4c(c2)OCCN4C)C3=N1
[2]
  Potency: 1900 nM (active)
[3]
  Potency: 1200 nM (active)
[1]
  Potency: 1510 nM (active)

## COC(=O)C1=C(C(=O)OC)[C@@H]2N(C)c3ccc(OC)cc3[C@@]23C[C@@H](C(=O)OC)N(S(=O)(=O)c2c(C)noc2C)C3=N1
[3]
  Potency: inactive
[1]
  Potency: inactive

## COC(=O)CCCC1=CC2=C(c3ccccc3)C(=O)C(C)(OC(=O)C3CCCC3)C(=O)C2=CN1CCc1c[nH]c2ccccc12 (configuration not stated)
[4]
  Potency: inactive
[1]
  Potency: inactive

## CCCCS(=O)(=O)N1C2=NC(C(=O)OC)=C(C(=O)OC)[C@@H]3N(Cc4ccccc4)c4ccccc4[C@]23C[C@H]1C(=O)OC
[3]
  Potency: 2390 nM (active)

## COC(=O)C1=C(C(=O)OC)[C@@H]2N(Cc3ccccc3)c3ccccc3[C@@]23C[C@@H](C(=O)OC)N(S(=O)(=O)c2ccc(C(F)(F)F)cc2)C3=N1
[4]
  Potency: 536 nM (active)
[3]
  Potency: 478 nM (active)
[1]
  Potency: 536 nM (active)

## CC(C)Nc1oc(-c2ccccc2)nc1C=Cc1ccccc1
[3]
  Potency: 1900 nM (active)
[1]
  Potency: inactive

## COC(=O)CCC(=O)OC1(C)C(=O)C2=CN(CCc3c[nH]c4ccccc34)C(c3ccc(OC)cc3)=CC2=C(Br)C1=O (configuration not stated)
[4]
  Potency: inactive
[3]
  Potency: inactive
[1]
  Potency: inactive

## C[C@@H]1CC[C@H]2C(=O)N(Cc3ccccc3)C[C@H](O)CN2[C@H]1c1ccc(Br)cc1
[4]
  Potency: inactive
[1]
  Potency: inactive

## CCCCc1nc2c(c3c1C[C@H](C)OC3)CN(C(=O)NCCc1c[nH]c3ccccc13)CC2
[2]
  Potency: inactive
[3]
  Potency: inactive
[1]
  Potency: inactive

## COc1cc2c(cc1OC)[C@@H]1O[C@](CCCCN3C(=O)c4ccccc4C3=O)(C2)OC2=C1C(=O)CCC2
[2]
  Potency: 1690 nM (active)
[1]
  Potency: inactive

## O=C(/C=C/c1ccc(O)cc1)c1c(O)cc(O)cc1O
[5]
  Potency: inactive

## Cn1cc(O)nc1NC(=O)Nc1cccc(Cl)c1
[5]
  Potency: inactive
[6]; parasite line A
  activity, negative = inhibition: -22.2%
[6]; parasite line B
  activity, negative = inhibition: -22.3%
ATS189
  Potency: inactive
CP185
  Potency: inactive
CP201
  Potency: inactive
CP238
  Potency: inactive
CP252
  Potency: inactive
CP265
  Potency: inactive
CP286
  Potency: inactive
CP305
  Potency: inactive
CP325
  Potency: inactive
DFO2036
  Potency: inactive
FAB9
  Potency: inactive
PC15
  Potency: inactive
PC49
  Potency: inactive

## NCCCC(N)CC(=O)NCC1NC(=O)C(CO)NC(=O)C(N)CNC(=O)C(C2CCN=C(N)N2)NC(=O)/C(=C/NC(N)=O)NC1=O (stereo not drawn) (H-[Dap]S[Dap](ξβ3hOrn)[ΔAla(Z-3-ureido)][X1]; lactam 1-C; configuration not given here)
[5]
  Potency: inactive
[6]; parasite line A
  activity, negative = inhibition: 10.1%
[6]; parasite line B
  activity, negative = inhibition: 0.112%
ATS189
  Potency: inactive
CP185
  Potency: inactive
CP201
  Potency: inactive
CP238
  Potency: inactive
CP252
  Potency: inactive
CP265
  Potency: inactive
CP286
  Potency: inactive
CP305
  Potency: inactive
CP325
  Potency: inactive
DFO2036
  Potency: inactive
FAB9
  Potency: inactive
PC15
  Potency: inactive
PC49
  Potency: inactive

## CC(C)CC1NC(=O)C(CCCN)NC(=O)C(C(C)C)NC(=O)C2CCCN2C(=O)C(Cc2ccccc2)NC(=O)C(CC(C)C)NC(=O)C(CCCN)NC(=O)C(C(C)C)NC(=O)C2CCCN2C(=O)C(Cc2ccccc2)NC1=O (configuration not stated) (cyclo(FPV[Orn]LFPV[Orn]L); configuration not given here)
[5]
  Potency: inactive
[6]; parasite line A
  Potency: 1.3 nM (active)
[6]; parasite line B
  Potency: 1.3 nM (active)
ATS189
  Potency: 2.2 nM (active)
CP185
  Potency: 2.8 nM (active)
CP201
  Potency: 3.4 nM (active)
CP238
  Potency: 1.6 nM (active)
CP252
  Potency: 1.3 nM (active)
CP265
  Potency: 1.1 nM (active)
CP286
  Potency: 0.8 nM (active)
CP305
  Potency: 1.9 nM (active)
CP325
  Potency: 1.1 nM (active)
DFO2036
  Potency: 2.8 nM (active)
FAB9
  Potency: 10 nM (active)
PC15
  Potency: 5.6 nM (active)
PC49
  Potency: 7.1 nM (active)

## CCOC(=O)C(CS)NCCN[C@@H](CS)C(=O)OCC (some centres not stated)
[5]
  Potency: inactive
[6]; parasite line A
  activity, negative = inhibition: -2.53%
[6]; parasite line B
  activity, negative = inhibition: -3.46%
ATS189
  Potency: inactive
CP185
  Potency: inactive
CP201
  Potency: inactive
CP238
  Potency: inactive
CP252
  Potency: inactive
CP265
  Potency: inactive
CP286
  Potency: inactive
CP305
  Potency: inactive
CP325
  Potency: inactive
DFO2036
  Potency: inactive
FAB9
  Potency: inactive
PC15
  Potency: inactive
PC49
  Potency: inactive
